Inconclusive results are not listed. Unmarked numbers belong to inactive results. Calls of active or inactive are those of the source. Unless noted, calls follow the shape of the full dose curve.
% is scaled to controls: 0 for no effect and ±100 for the full control effect.

Sequence of Vitamin D3 receptor (Homo sapiens) (P11473 whole entry, looked up): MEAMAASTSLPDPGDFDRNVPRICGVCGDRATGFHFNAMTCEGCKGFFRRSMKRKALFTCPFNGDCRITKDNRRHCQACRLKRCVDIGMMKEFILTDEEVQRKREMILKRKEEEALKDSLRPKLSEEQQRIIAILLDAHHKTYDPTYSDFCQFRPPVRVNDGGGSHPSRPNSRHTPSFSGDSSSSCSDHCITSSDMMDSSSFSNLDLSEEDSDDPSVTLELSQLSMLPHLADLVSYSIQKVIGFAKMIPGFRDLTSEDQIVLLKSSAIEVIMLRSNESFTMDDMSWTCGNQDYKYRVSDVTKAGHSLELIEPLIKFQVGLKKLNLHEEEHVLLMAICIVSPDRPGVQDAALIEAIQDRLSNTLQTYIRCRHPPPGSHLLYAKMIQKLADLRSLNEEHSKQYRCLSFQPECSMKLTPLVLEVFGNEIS

For the first assay, the target named is Vitamin D3 receptor (Homo sapiens) (UniProt P11473). Description: qHTS assay to identify small molecule agonists of the vitamin D receptor (VDR) signaling pathway (AID 743222). Particulars: HEK293T VDR-UAS-bla, beta-lactamase FRET ratio, 16 h; series mostly up to 63.5 µM. The method, boiled down:
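VDR-bla cells were plated 4 h at 37C/5% CO2, then exposed to compounds in DMSO for 16 h. After LiveBLAzer B/G FRET substrate addition and 2 h at room temperature, beta-lactamase reporter fluorescence was read.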
Background: qHTS replaces the single test concentration by a dilution series.
Turning to `NC(=O)c1c(Cl)cccc1Cl`, the outcome was inactive.

With `CC/C=C\CCCCO`, the outcome was inactive. The same measure, in the same setting: for `CN1[C@@H]2CC[C@H]1CC(NC(=O)n1c(=O)[nH]c3ccccc31)C2` (stereo partly drawn) the value was “inactive”; for `CCN1CCCC1CNC(=O)c1cc(S(N)(=O)=O)ccc1OC` (stereo not drawn), “inactive”; for `C=CCSCC1Nc2cc(Cl)c(S(N)(=O)=O)cc2S(=O)(=O)N1` (stereo not drawn), “inactive”.

Take `CC1(C)OC(=O)Nc2ccc(Br)cc21`: the result was inactive.

Turning to `Cc1ccc(Nc2ccc(O)c3c2C(=O)c2ccccc2C3=O)cc1`, the result was inactive. On to `C(=C(c1ccccc1)c1ccccc1)c1ccccc1`, for which the result was inactive. `CCCc1ccccc1O`: the result was inactive. The same measure, in the same setting: for `CC(C)CCOC(=O)CC(C)C` the value was “inactive”; for `CNc1ncnc2nc[nH]c12`, “inactive”; for `CC(O)CN(CCCN(C)C)CCCN(C)C` (stereo not drawn), “inactive”. As for `COc1ccc2cc(C=O)ccc2c1`, the result was inactive. The same measure, in the same setting: for `CN(C)N=Nc1ccccc1` the value was “inactive”.

For another assay the target is unchanged. The experiment in a line: qHTS assay to identify small molecule antagonists of the vitamin D receptor (VDR) signaling pathway (AID 743223; active = well fitted inhibition curve with a large enough effect in the signal ratio in the repeat runs, not every such curve was filed as active; the % refers to the signal ratio). The note with it: VDR-UAS-bla HEK293T, beta-lactamase FRET ratio, 16 h; series mostly up to 61 µM. The procedure, abridged: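 Quantitative HTS in VDR-bla reporter cells stimulated with 1alpha,25-dihydroxyvitamin D3, 3 nM final. Compound exposure 16 h, 37C, 5% CO2. Read-out: beta-lactamase FRET substrate fluorescence, 2 h RT.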
Consider `OC[C@H]1O[C@@H]2O[C@H]3[C@H](O)[C@@H](O)[C@@H](O[C@H]4[C@H](O)[C@@H](O)[C@@H](O[C@H]5[C@H](O)[C@@H](O)[C@@H](O[C@H]6[C@H](O)[C@@H](O)[C@@H](O[C@H]7[C@H](O)[C@@H](O)[C@@H](O[C@H]8[C@H](O)[C@@H](O)[C@@H](O[C@H]9[C@H](O)[C@@H](O)[C@@H](O[C@H]1[C@H](O)[C@H]2O)O[C@@H]9CO)O[C@@H]8CO)O[C@@H]7CO)O[C@@H]6CO)O[C@@H]5CO)O[C@@H]4CO)O[C@@H]3CO`, for which the result was inactive. Take `CC(C)COC(=O)C(C)C`: the result was inactive. As for `Cc1nccn1CC1CCc2c(c3ccccc3n2C)C1=O` (stereo not drawn), the outcome was inactive. On the same count and under the same terms, for `COc1cccc(OC)c1` the value was “inactive”. In the case of `CCOC(=O)Cn1c(=O)sc2cccc(Cl)c21`, the outcome was inactive. As for `NS(=O)(=O)c1cc(C2(O)NC(=O)c3ccccc32)ccc1Cl` (stereo not drawn), the result was inactive. Take `N#CC1(O)CCCCC1`: the result was inactive. Still for that read-out and setting: the same measure for `O=C1OC(=O)c2cc([N+](=O)[O-])ccc21`: “inactive”; for `C=C(C)C(=O)NCCCN(C)C`: “inactive”; for `O=C1CC2(CCCC2)CC(=O)N1`: “inactive”.

Turning to `FC(F)(F)C(F)(F)C(F)(F)C(F)(F)C(F)(F)C(F)(F)C(F)(F)C(F)(F)C(F)(F)C(F)(F)F`, the activity change, negative = inhibition is -8.47% [at 6.95 µM]. Consider `N#CCc1ccccc1[N+](=O)[O-]`, for which the result was inactive.

On to `NC(=O)c1c(Cl)cccc1Cl`, for which the outcome was inactive. With `CC/C=C\CCCCO`, the outcome was inactive. Regarding `CN1[C@@H]2CC[C@H]1CC(NC(=O)n1c(=O)[nH]c3ccccc31)C2` (stereo partly drawn), the result was inactive. The same measure, in the same setting: for `CCN1CCCC1CNC(=O)c1cc(S(N)(=O)=O)ccc1OC` (stereo not drawn) the value was “inactive”. In the case of `C=CCSCC1Nc2cc(Cl)c(S(N)(=O)=O)cc2S(=O)(=O)N1` (stereo not drawn), the outcome was inactive. Take `CC1(C)OC(=O)Nc2ccc(Br)cc21`: the outcome was inactive. The same measure, in the same setting: the same measure for `Cc1ccc(Nc2ccc(O)c3c2C(=O)c2ccccc2C3=O)cc1`: “inactive”; for `C(=C(c1ccccc1)c1ccccc1)c1ccccc1`: “inactive”; for `CCCc1ccccc1O`: “inactive”.

On to `CC(O)CN(CCCN(C)C)CCCN(C)C` (stereo not drawn), for which the result was inactive. Turning to `COc1ccc2cc(C=O)ccc2c1`, the result was inactive. In the case of `CN(C)N=Nc1ccccc1`, the outcome was inactive.

These data come from PubChem BioAssay (Tox21).
